About 79,000 compounds went through this panel and 15% of them were active in at least one assay; those are over-represented in the sample as a whole. Values without a mark were called inactive. Activity calls are given as the source filed them. Cut-off read from the data, not from the text of the source: active = growth inhibition above about 70%; inactive = the rest.
Tests used:
[1] = NCI Yeast Anticancer Drug Screen. Data for the rad52 strain (AID 147);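 note: 0% = growth of vehicle-treated control cultures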; conditions: S. cerevisiae rad52 mutant growth inhibition, hits give high values
In short: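 Screen used a yeast mutant impaired in DNA repair. After compound exposure, growth was measured. Values reflect inhibition compared with vehicle-treated cells.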

[2] = NCI Yeast Anticancer Drug Screen. Data for the wt1 strain (AID 149);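 note: 0% = growth of vehicle-treated wt1 cultures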; conditions: S. cerevisiae wt1 strain (SPY 50644) growth inhibition, hits give high values
In short: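 Growth inhibition read against vehicle controls after compound exposure of the wt1 yeast strain.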

[3] = NCI Yeast Anticancer Drug Screen. Data for the rad50EPP+ strain (AID 151);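 note: 0% = growth of vehicle-treated control cultures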; conditions: S. cerevisiae rad50 mutant strain, hits give high values
In short: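 Exposing the rad50EPP+ strain to each compound, growth was compared with vehicle-only cultures to give inhibition.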

[4] = NCI Yeast Anticancer Drug Screen. Data for the mgt1 strain (AID 153); conditions: S. cerevisiae mgt1 mutant growth inhibition, hits give high values
In short: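 Genetically defined yeast (mgt1) treated with compound; inhibition of growth expressed against vehicle-treated controls.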

[5] = NCI Yeast Anticancer Drug Screen. Data for the rad50 strain (AID 155);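 note: 0% = growth of vehicle-only cultures of the same strain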; conditions: S. cerevisiae rad50 strain growth inhibition, hits give high values
In short: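 Readout: growth inhibition relative to vehicle-treated cultures. Compound exposure was carried out in a genetically defined yeast strain deficient in DNA damage repair.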

[6] = NCI Yeast Anticancer Drug Screen. Data for the mec2-1 strain (AID 157); conditions: S. cerevisiae mec2-1 strain, hits give high values
In short: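 Readout is yeast growth inhibition, normalised to vehicle-treated controls, in the mec2-1 strain exposed to compound.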

[7] = NCI Yeast Anticancer Drug Screen. Data for the rad14 strain (AID 159);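 note: 0% = growth of vehicle-treated control cultures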; conditions: S. cerevisiae rad14 strain growth inhibition, hits give high values
In short: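 Growth inhibition vs vehicle controls; genetically altered yeast strain (DNA damage repair defect) treated with test compounds.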

[8] = NCI Yeast Anticancer Drug Screen. Data for the sgs1 mgt1 strain (AID 161);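 note: 0% = growth of cultures given vehicle only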; conditions: S. cerevisiae sgs1 mgt1 strain, hits give high values
In short: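 Yeast cells carrying a defined DNA-repair defect were exposed to test compounds. Growth inhibition was measured relative to vehicle-treated controls.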

[9] = NCI Yeast Anticancer Drug Screen. Data for the CLN2oe strain (AID 163);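 note: 0% = growth of vehicle-only control cultures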; conditions: S. cerevisiae CLN2oe strain, hits give high values
In short: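 Values reflect how much compound exposure reduced yeast growth, referenced to vehicle-exposed cells. Assay organism is a strain with a defined genetic change affecting cell-cycle control.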

[10] = NCI Yeast Anticancer Drug Screen. Data for the cln2 rad14 strain (AID 165);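 note: 0% = growth equal to vehicle treated cultures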; conditions: S. cerevisiae cln2 rad14 strain, hits give high values
In short: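 Relative to vehicle controls, growth inhibition of compound-treated cln2 rad14 yeast was recorded.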

[11] = NCI Yeast Anticancer Drug Screen. Data for the bub3 strain (AID 167); conditions: S. cerevisiae bub3 mutant strain, hits give high values
In short: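 Readout: yeast growth inhibition, expressed relative to vehicle-only wells. The test organism is a mutant strain from a panel with lesions in DNA repair or checkpoint genes.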

[12] = NCI Yeast Anticancer Drug Screen. Data for the wt2 strain (AID 169);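 note: 0% = growth of vehicle-treated yeast cultures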; conditions: S. cerevisiae wt2 strain growth inhibition, hits give high values
In short: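 Values express reduction in yeast growth under compound treatment, referenced to vehicle-treated cells.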

[13] = NCI Yeast Anticancer Drug Screen. Data for the mlh1 strain (AID 171);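 note: 0% = growth of vehicle-treated control cultures of the same strain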; conditions: S. cerevisiae mlh1 strain growth inhibition, hits give high values
In short: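 Steps: expose the defined-mutant yeast strain to compound; expose a parallel culture to vehicle; measure growth; express compound effect as inhibition relative to the vehicle culture.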

[14] = NCI Yeast Anticancer Drug Screen. Data for the sgs1 strain (AID 173);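 note: 0% = growth of vehicle-only control cultures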; conditions: S. cerevisiae sgs1 mutant, hits give high values
In short: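 Treat defined-mutant yeast with compound; measure growth; calculate inhibition relative to vehicle-treated cells.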

[15] = NCI Yeast Anticancer Drug Screen. Data for the mlh1 rad18 strain (AID 175); conditions: S. cerevisiae mlh1 rad18 strain growth inhibition, hits give high values
In short: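 Test agents were incubated with a yeast strain of defined genotype (DNA damage repair defect). Inhibition of growth was derived by comparison with vehicle-exposed cultures.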

[16] = NCI Yeast Anticancer Drug Screen. Data for the rad18 strain (AID 177); conditions: S. cerevisiae rad18 mutant growth inhibition, hits give high values
In short: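 A genetically defined yeast mutant impaired in DNA damage repair was treated with test compounds, then its growth was measured against cultures receiving vehicle alone.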

[17] = at 5.0 µM (retest, dose inferred, filed as 0.5)
[18] = at 50.0 µM (retest, dose inferred, filed as 5.0)

NC1=NCC(c2ccc(Cl)cc2)O1 (stereo not drawn)
growth inhibition ([1]; at 1.2 µM): -4%
growth inhibition ([1]; at 3.7 µM): -2%
growth inhibition ([1]; at 11.0 µM): -5%
growth inhibition ([1]; at 33.0 µM): -8%
growth inhibition ([1]; at 100.0 µM): 47%
growth inhibition ([2]; at 1.2 µM): -5%
growth inhibition ([2]; at 3.7 µM): -4%
growth inhibition ([2]; at 11.0 µM): -7%
growth inhibition ([2]; at 33.0 µM): -5%
growth inhibition ([2]; at 100.0 µM): 3%
growth inhibition ([3]; at 1.2 µM): -2%
growth inhibition ([3]; at 3.7 µM): 0%
growth inhibition ([3]; at 11.0 µM): 0%
growth inhibition ([3]; at 33.0 µM): 4%
growth inhibition ([3]; at 100.0 µM): 4%
growth inhibition ([4]; at 1.2 µM): -3%
growth inhibition ([4]; at 3.7 µM): -4%
growth inhibition ([4]; at 11.0 µM): -2%
growth inhibition ([4]; at 33.0 µM): 5%
growth inhibition ([4]; at 100.0 µM): 50%
growth inhibition ([5]; at 1.2 µM): -1%
growth inhibition ([5]; at 3.7 µM): -4%
growth inhibition [5, 17]: -151%
growth inhibition ([5]; at 11.0 µM): 7%
growth inhibition ([5]; at 33.0 µM): 11%
growth inhibition [5, 18]: 17%
growth inhibition ([5]; at 50.0 µM): 57.8%
growth inhibition ([5]; at 100.0 µM): 49%
growth inhibition ([6]; at 1.2 µM): 1%
growth inhibition ([6]; at 3.7 µM): -1%
growth inhibition [6, 17]: -51%
growth inhibition ([6]; at 11.0 µM): 3%
growth inhibition ([6]; at 33.0 µM): 1%
growth inhibition [6, 18]: 10%
growth inhibition ([6]; at 50.0 µM): 13.3%
growth inhibition ([6]; at 100.0 µM): 44%
growth inhibition ([7]; at 1.2 µM): -2%
growth inhibition ([7]; at 3.7 µM): -3%
growth inhibition ([7]; at 11.0 µM): -1%
growth inhibition ([7]; at 33.0 µM): 2%
growth inhibition ([7]; at 100.0 µM): 52%
growth inhibition [8, 17]: -62%
growth inhibition [8, 18]: 17%
growth inhibition ([8]; at 50.0 µM): 50.2%
growth inhibition ([9]; at 1.2 µM): -2%
growth inhibition ([9]; at 3.7 µM): -2%
growth inhibition ([9]; at 11.0 µM): 3%
growth inhibition ([9]; at 33.0 µM): 1%
growth inhibition ([9]; at 100.0 µM): 50%
growth inhibition [10, 17]: -64%
growth inhibition [10, 18]: 7%
growth inhibition ([10]; at 50.0 µM): 31.1%
growth inhibition ([11]; at 1.2 µM): -11%
growth inhibition ([11]; at 3.7 µM): -9%
growth inhibition [11, 17]: -76%
growth inhibition ([11]; at 11.0 µM): -4%
growth inhibition ([11]; at 33.0 µM): -6%
growth inhibition [11, 18]: 27%
growth inhibition ([11]; at 50.0 µM): 39.4%
growth inhibition ([11]; at 100.0 µM): 49%
growth inhibition ([12]; at 1.2 µM): -1%
growth inhibition ([12]; at 3.7 µM): 0%
growth inhibition ([12]; at 11.0 µM): 0%
growth inhibition ([12]; at 33.0 µM): -1%
growth inhibition ([12]; at 100.0 µM): 47%
growth inhibition ([13]; at 1.2 µM): 7%
growth inhibition ([13]; at 3.7 µM): -5%
growth inhibition ([13]; at 11.0 µM): -5%
growth inhibition ([13]; at 33.0 µM): -4%
growth inhibition ([13]; at 100.0 µM): 47%
growth inhibition ([14]; at 1.2 µM): 0%
growth inhibition ([14]; at 3.7 µM): -1%
growth inhibition ([14]; at 11.0 µM): -2%
growth inhibition ([14]; at 33.0 µM): -2%
growth inhibition ([14]; at 100.0 µM): 48%
growth inhibition [15, 17]: -135%
growth inhibition [15, 18]: 81% (active)
growth inhibition ([15]; at 50.0 µM): 50.4%
growth inhibition ([16]; at 1.2 µM): -4%
growth inhibition ([16]; at 3.7 µM): -3%
growth inhibition ([16]; at 11.0 µM): -3%
growth inhibition ([16]; at 33.0 µM): -3%
growth inhibition ([16]; at 100.0 µM): 48%

O=S(=O)(O)c1ccc(Cl)cc1.[Cd]
growth inhibition ([1]; at 1.2 µM): 3%
growth inhibition ([1]; at 3.7 µM): 9%
growth inhibition ([1]; at 11.0 µM): 35%
growth inhibition ([1]; at 33.0 µM): 50%
growth inhibition ([1]; at 100.0 µM): 66%
growth inhibition ([2]; at 1.2 µM): 2%
growth inhibition ([2]; at 3.7 µM): 11%
growth inhibition ([2]; at 11.0 µM): 25%
growth inhibition ([2]; at 33.0 µM): 55%
growth inhibition ([2]; at 100.0 µM): 73% (active)
growth inhibition ([3]; at 1.2 µM): 9%
growth inhibition ([3]; at 3.7 µM): 14%
growth inhibition ([3]; at 11.0 µM): 23%
growth inhibition ([3]; at 33.0 µM): 56%
growth inhibition ([3]; at 100.0 µM): 75% (active)
growth inhibition ([4]; at 1.2 µM): 0%
growth inhibition ([4]; at 3.7 µM): 15%
growth inhibition ([4]; at 11.0 µM): 27%
growth inhibition ([4]; at 33.0 µM): 55%
growth inhibition ([4]; at 100.0 µM): 77% (active)
growth inhibition ([5]; at 1.2 µM): -2%
growth inhibition ([5]; at 3.7 µM): 15%
growth inhibition [5, 17]: 25%
growth inhibition ([5]; at 11.0 µM): 47%
growth inhibition ([5]; at 33.0 µM): 73% (active)
growth inhibition [5, 18]: 46%
growth inhibition ([5]; at 50.0 µM): 57.1%
growth inhibition ([5]; at 100.0 µM): 84% (active)
growth inhibition ([6]; at 1.2 µM): -2%
growth inhibition ([6]; at 3.7 µM): 5%

From PubChem BioAssay (NCI)
